According to PubChem BioAssay AID1578 (Sanford-Burnham Center for Chemical Genomics, 2009):
Screen size: about 290,000 compounds; about 3,000 (1%) were called active. Cut-off read from the data, not from the text of the source: active = inhibition mostly above about 36% (no sharp cut-off); inactive = mostly below about 34%. Only a selection was taken, and actives are over-represented in it overall.

Test: inhibition of NOD1-driven NF-kB reporter – cell-based, luminescence, uHTS, primary screen (AID 1578);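 note: HEK-293T reporter cells stimulated with the NOD1 agonist gamma-tri-DAP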
Conditions: NOD1-driven NF-kB luciferase reporter cells, at 4 µM, active compounds read high

inhibition, active:
Cc1ccc(-c2nc(-c3ccccn3)no2)cc1Cl 71.4%, O=C(NCC1CCCO1)c1cc2c([nH]c3ccccc32)c(-c2cccc(Cl)c2)n1 (stereo not given) 73.1%, CN(C)c1ccc(/C=C(\C#N)c2ccccn2)cc1 73.6%, CN(Cc1ccc(Cl)s1)C(=O)CCl 99.8%

inhibition, inactive:
Cc1onc(-c2ccccc2Cl)c1C(=O)N/N=C(\N)COc1ccc(Cl)cc1 8.6%, CCOc1ccc(CN(C)C(=O)c2ccc3ccccc3n2)cc1 -22.9%, CCc1nnc(NS(=O)(=O)c2ccc(NC(=S)NC(=O)c3ccc(OC)c(OC)c3)cc2)s1 -10.1%, CC(=O)N(CCc1ccccc1C)Cc1cc2ccc(C)cc2[nH]c1=O -1%, CCc1c(C)nc(Nc2nc(C)c3cc(OC)ccc3n2)[nH]c1=O -42.8%, Nc1ccc(-c2nc3cc([N+](=O)[O-])ccc3o2)cc1 -15.4%, Oc1ccccc1/C=N/NC(=S)NC1CC2C=CC1C2 (stereo not given) -1.4%, Cc1[nH]n(-c2ccccc2)c(=O)c1/C=N/N1C(=O)c2cccc3cccc(c23)C1=O -49.6%, CCOC(=O)[C@@H]1[C@H]2COc3cc(OC)ccc3[C@@H]2N2C(=O)N(c3ccc(Br)cc3)C(=O)[C@@]12C -23.3%, CCn1cc([N+](=O)[O-])c(C(=O)Nc2nc(-c3ccc(C)cc3)c(C)s2)n1 2.6%, CCS(=O)(=O)c1ccc2c(c1)N(S(C)(=O)=O)CC(C(=O)NCc1ccccc1OC)O2 (stereo not given) 10.4%, Oc1ccc(Br)cc1-c1cc(-c2ccccc2)n[nH]1 -13.2%, CCOC(=O)CSc1ccc2nnc(-c3ccccc3)n2n1 -21.3%, CN1CCN(C(=S)Nc2ccc(Oc3ccccc3)cc2)CC1 6.6%, O=c1cc(N2CCN(c3ccccc3)CC2)[nH]c(=O)n1-c1ccccc1 -19.3%, CCc1ccc(NC(=O)CN2CCCN(S(=O)(=O)c3ccc(F)cc3)CC2)cc1 -21.6%, COc1ccc(NC2CCCN(C(=O)CN3C(=O)c4ccccc4C3=O)C2)cc1OC (stereo not given) -24.8%, O=C1C=C(c2ccccc2)C[C@H](c2cccs2)[C@H]1n1cnc([N+](=O)[O-])c1 -24.8%, C/C(N)=C(/C#N)C(=O)COC(=O)CC12CC3CC(CC(C3)C1)C2 14.9%, Cc1cc(C)cc(OCC(=O)Nc2ccc(CN3CCCCC3)cc2)c1 -37.6%, O=C(N/N=C/c1ccc(OC(=O)c2ccccc2)cc1)c1cccnc1 -4.5%
